Experimental data taken from PubChem BioAssay.
Active and inactive are the calls of the source.

Assays:
Albumin (Bos taurus) = Albumin (Bos taurus) (UniProt P02769); assay: compounds binding labelled BSA control protein – biochemical, small-molecule microarray, Alexa647 label, 635/667 nm fluorescence, artefact control for SMM control protein annotation, profiling panel (AID 1118); conditions: BSA-A647 binding, fluorescence 635 nm, higher = more signal;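 further: score merges 667 nm emission intensity and signal-to-noise per printed compound spot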
Sequence of Albumin (Bos taurus) (P02769 whole entry, looked up): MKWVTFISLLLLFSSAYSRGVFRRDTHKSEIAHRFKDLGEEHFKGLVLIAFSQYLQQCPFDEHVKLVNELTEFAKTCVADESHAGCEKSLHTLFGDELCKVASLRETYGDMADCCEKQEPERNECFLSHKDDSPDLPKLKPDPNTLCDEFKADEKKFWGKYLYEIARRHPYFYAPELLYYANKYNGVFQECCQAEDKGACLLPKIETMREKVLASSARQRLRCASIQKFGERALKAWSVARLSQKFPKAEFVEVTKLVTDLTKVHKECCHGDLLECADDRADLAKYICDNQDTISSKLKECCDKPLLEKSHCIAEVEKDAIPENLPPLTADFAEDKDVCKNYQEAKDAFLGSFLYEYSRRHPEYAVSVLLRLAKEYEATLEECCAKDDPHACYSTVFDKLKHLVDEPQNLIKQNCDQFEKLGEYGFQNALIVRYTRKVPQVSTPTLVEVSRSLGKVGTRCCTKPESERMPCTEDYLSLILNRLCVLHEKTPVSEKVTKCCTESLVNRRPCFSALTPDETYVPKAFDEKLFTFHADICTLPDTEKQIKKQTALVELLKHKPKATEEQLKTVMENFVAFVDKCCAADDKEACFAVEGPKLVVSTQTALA

[1] = probe aXIP binding to arrayed compounds – biochemical, NeuroSMM set, 635/667 nm fluorescence, primary screen (AID 1119); conditions: small-molecule microarray, higher = more signal, called active from +8 up or from −8 down;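 further: probe is the protein aXip251-270 applied at 1 µg/mL to compound-printed slides; binding of probe to printed compounds measured as 667 nm fluorescence plus signal to noise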
[2] = probe aNOTCH3 binding on compound microarray – biochemical, small-molecule microarray, 635/667 nm fluorescence, primary screen (AID 1120); conditions: higher = more signal;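 further: probe is a biotin-tagged antibody raised against NOTCH3 rather than NOTCH3 protein; score merges spot fluorescence near 667 nm with spot signal to noise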
[3] = probe aNOTCH2 binding on compound microarray – biochemical, small-molecule microarray, 635/667 nm fluorescence, primary screen (AID 1121); conditions: higher = more signal;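 further: score merges feature fluorescence read at 667 nm with its signal to noise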
[4] = target: Carbonic anhydrase 2 (Homo sapiens) (UniProt P00918); assay: compounds binding carbonic anhydrase 2 – biochemical, small-molecule microarray, Alexa647-labelled CAII, profiling panel (AID 1122); conditions: CAII-A647 binding fluorescence, higher = more signal
[5] = COS7 lysate on small-molecule microarray, probe aHis, 635 nm (AID 1123); conditions: COS7 cell lysate, fluorescence, higher = more signal;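 further: z-score combines 667nm fluorescence intensity with signal-to-noise per printed compound spot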
[6] = probe aLAP1 signal on lysate-treated microarray – cell lysate, small-molecule microarray, COS7 lysate, primary screen (AID 1124); conditions: probe aLAP1, fluorescence, higher = more signal;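 further: lysate comes from COS7 cells expressing LAP1 and is applied at 0.3 µg/mL; score merges spot fluorescence near 667 nm with signal-to-noise over triplicate slides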
Sam68 (KHDRBS1) = assay: compounds binding KHDRBS1 protein – biochemical, small-molecule microarray, 635 nm fluorescence, primary screen (AID 1125); conditions: higher = more signal;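 further: score merges 667 nm channel intensity with signal to noise over triplicate slides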
[7] = test system: Chordin-like protein 2 (CHRDL2); assay: compounds binding chordin-like 2 – biochemical, small-molecule microarray, 635 nm fluorescence, primary screen (AID 1126); conditions: fluorescence 635 nm, higher = more signal;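 further: printed compound slides probed with Chrdl2 protein at 4 µg/mL for 1 h at 4 C; score merges 667 nm emission intensity with signal to noise over three replicate slides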
[8] = target: Concanavalin-A (Canavalia ensiformis) (UniProt P02866); assay: compounds binding concanavalin A lectin – biochemical, small-molecule microarray, Alexa647 label, 635 nm, artefact control for SMM control protein annotation, primary screen (AID 1127); conditions: ConA-A647 binding fluorescence, higher = more signal;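 further: z combines 667 nm emission intensity with signal-to-noise across three replicate slides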
Sequence of Concanavalin-A (Canavalia ensiformis) (P02866 whole entry, looked up): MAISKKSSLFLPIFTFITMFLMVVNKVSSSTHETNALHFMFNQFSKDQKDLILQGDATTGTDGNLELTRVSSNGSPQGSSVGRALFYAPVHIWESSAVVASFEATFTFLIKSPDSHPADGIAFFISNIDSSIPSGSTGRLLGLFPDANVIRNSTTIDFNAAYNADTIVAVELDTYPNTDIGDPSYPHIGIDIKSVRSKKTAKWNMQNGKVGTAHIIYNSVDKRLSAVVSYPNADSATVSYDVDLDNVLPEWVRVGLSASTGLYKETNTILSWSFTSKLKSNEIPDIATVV

Row | Structure (SMILES) | composite z-score (Albumin (Bos taurus)) | composite Z-score [1] | composite z-score [2] | composite z-score [3] | composite z-score [4] | composite z-score [5] | composite z-score [6] | composite z-score (Sam68 (KHDRBS1)) | composite z-score [7] | composite z-score [8]
1 | COC(=O)C1=C(C)N(Cc2ccccc2)c2c(C(=O)OC)c(C(=O)OC)c(C(=O)OC)c(=O)n2[C@@H]1c1ccccc1 | 0.8 | 0.242 (inactive) | 0.116 | -0.0158 | 0.0478 | 0.247 | 0.763 | 0.383 | -0.0328 | 0.641
2 | CO[C@@H]1COC(=O)CC=C[C@H](C)COC(=O)[C@H](Cc2ccccc2)NC(=O)CC=C[C@H]1C | -2.04 | 0.772 (inactive) | -0.162 | -0.167 | -0.155 | -0.596 | 0.0055 | 0.294 | 1.53 | -0.651
3 | COCCCNC(=O)[C@@H]1c2ccccc2C(=O)N(CC23CC4CC(CC(C4)C2)C3)[C@H]1c1ccc(CO)cc1 | -0.507 | 0.309 (inactive) | 0.28 | -0.0232 | 0.449 | 1.34 | 0.334 | 1.27 | -0.0949 | -0.171
4 | COCCOC(=O)N1C(=O)[C@@]2(c3cc(C#CCNC(N)=O)ccc31)[C@H](c1ccccc1OCCO)N1[C@H](c3ccccc3)[C@H](c3ccccc3)OC(=O)[C@H]1[C@@H]2C(=O)NC[C@H](O)c1ccccc1 | 0.679 | 0.25 (inactive) | 0.163 | -0.113 | 0.681 | 2.12 | 0.717 | 1.28 | 0.0781 | 1.08
5 | CCOC(=O)[C@H]1C/C=C/C[C@H](C(=O)OCC)C(=O)O[C@H]2[C@@H](OC)O[C@H](CO)[C@@H](OC(=O)Nc3ccc(Br)cc3)[C@@H]2OC1=O | 0.827 | 0.285 (inactive) | -0.122 | -0.0863 | 0.516 | 2.22 | 0.704 | 1.3 | -0.12 | 1.09
6 | Cc1ccc(S(=O)(=O)c2cc3oc2CC[C@@H](CO)NC(=O)N(C)Cc2cn(nn2)C[C@H](Cc2ccccc2)NC3=O)cc1 | 0.811 | 0.222 (inactive) | -0.0006 | -0.145 | 0.581 | 0.682 | 0.192 | 0.476 | -0.479 | 0.894
7 | CC(C)[Si]1(C(C)C)O[C@@H](c2ccccc2)c2cc(C3CC3)nc(-c3ccc(Oc4ccccc4)cc3)c21 | -1.01 | -0.233 (inactive) | -0.157 | -0.125 | -0.289 | -0.346 | -0.0034 | -0.906 | -0.408 | -1.27
8 | COCCCNC(=O)[C@@]1(c2ccc([N+](=O)[O-])cc2)CC(=O)N(C2CCCCC2)[C@@H]1c1ccc(CO)cc1 | 0.502 | -0.0867 (inactive) | -0.391 | -0.272 | 0.672 | 2.28 | 1.63 | 0.0163 | -0.264 | -0.194
9 | C=CC[C@]1(C(N)=O)N=C(c2ccc(OCCCO)cc2)O[C@H]1c1ccccc1CN=[N+]=[N-] | 1.05 | 0.221 (inactive) | -0.0502 | -0.0785 | 0.856 | 2.69 | 0.623 | 1.11 | -0.63 | 0.885
10 | C[C@@H]1NC(=O)[C@H](Cc2ccccc2)NC(=O)[C@@]23C(=O)N[C@@H](Cc4ccccc4)C2[C@H](C)[C@@]2(C)O[C@H]2C3/C=C/C/C=C\CNC1=O (stereo not given in full) | 0.0296 | 0.0437 (inactive) | -0.0996 | 0.364 | 0.82 | -0.741 | -0.634 | -0.276 | 0.399 | -0.265
11 | CO[C@H]1COC(=O)[C@H](C)NC(=O)CC=C[C@@H](C)[C@H](NS(=O)(=O)c2ccc(C)cc2)COC(=O)CC=C[C@@H]1C | -0.524 | 0.0426 (inactive) | -0.152 | -0.146 | 0.651 | -0.616 | -0.177 | -1.03 | 1.41 | -0.206
12 | CCCC[C@H]1OB(O)C[C@H]2C1=C(COC)C[C@H]1C(=O)N(Cc3ccccc3)C(=O)[C@H]12 | 0.11 | -0.328 (inactive) | 0.0727 | -0.182 | 0.606 | 0.0082 | 0.102 | 0.252 | -0.0765 | 0.106
13 | O=C(NCC(O)CO)[C@]1(Cc2ccccc2)N=C(c2ccc(OCCCO)cc2)O[C@@H]1c1ccccc1 (stereo not given in full) | 0.974 | 0.749 (inactive) | 0.101 | 0.257 | 0.366 | 3.43 | 0.634 | 1.03 | -1.93 | 0.922
14 | CC(=O)NCCCC[C@@H]1NC(=O)[C@H]2C[C@@H](C(=O)NCCCCCCN(C)C)[C@@H](c3ccc(O)cc3)N2C1=O | -0.546 | 1.44 (inactive) | 0.029 | -0.0626 | 0.365 | 2.16 | -0.1 | 1.31 | 1.09 | 1.18
15 | C=C(COC)C(=O)CC[C@H](OC(=O)c1ccccc1-c1ccccc1C(=O)O)c1cccc(OCCO)c1 | -0.611 | 0.61 (inactive) | 0.123 | -0.118 | 0.418 | 4.78 | 0.893 | 0.735 | 1.43 | 0.893
16 | C=CCNC(=O)[C@H]1[C@@H]2C(=O)O[C@@H](c3ccccc3)[C@@H](c3ccccc3)N2[C@@H](c2ccc(O)cc2)[C@]12C(=O)Nc1ccc(C#CCNC(N)=O)cc12 | -0.273 | 0.593 (inactive) | -0.174 | 0.12 | 0.78 | 0.789 | 0.0128 | 0.213 | -1.02 | -0.649
17 | C[C@H]1C2[C@H](Cc3ccccc3)NC(=O)[C@]23C(=O)N[C@H](Cc2ccccc2)C(=O)N[C@@H](Cc2ccccc2)C(=O)NC/C=C\C/C=C/C3[C@@H]2O[C@]12C (stereo not given in full) | 0.992 | 0.448 (inactive) | 0.36 | -0.0942 | 0.742 | 0.0046 | 0.0901 | -0.221 | 0.371 | -1.08
18 | CN(C)CCCC[C@@H]1NC(=O)[C@@H]2C[C@H](C(=O)O)[C@H](c3ccc(O)cc3)N2C1=O | -1.07 | 0.361 (inactive) | 0.237 | -0.117 | 0.398 | 0.917 | 0.324 | 0.916 | 0.917 | 1.12
19 | C=CCOC(=O)[C@@H]1[C@H]2C(=O)O[C@H](c3ccccc3)[C@H](c3ccccc3)N2[C@H](c2ccc(OCCOC(=O)[C@H]3C[C@H]4C(=O)N[C@@H](CCCCNC(C)=O)C(=O)N4[C@H]3c3ccc(O)cc3)cc2)[C@@]12C(=O)Nc1ccc(I)cc12 | -0.239 | 0.396 (inactive) | 0.0222 | -0.0662 | 0.374 | 0.877 | 0.278 | 1.28 | 1.15 | 0.499
20 | O=C(CS)NCCCCCCNC(=O)[C@@H]1C[C@@H]2C(=O)N[C@@H](Cc3ccccc3)C(=O)N2[C@@H]1c1ccc(O)cc1 | -0.318 | 1.1 (inactive) | -0.128 | -0.168 | 0.636 | 2.87 | 1.47 | 1.28 | 0.976 | 0.938
21 | O=C(N1CCCCC1)[C@@]1(CCS(=O)(=O)c2ccccc2)N=C(c2ccc(OCCCO)cc2)O[C@H]1c1ccccc1 | -0.0092 | -0.595 (inactive) | 0.0876 | -0.0872 | 0.663 | 3.28 | 0.343 | 1.29 | -0.58 | 0.639
22 | COc1ccc([C@H]2C[C@H]3C(Br)=C[C@]2(OC)C(=O)[C@]32CO2)cc1 | 0.504 | -0.145 (inactive) | -0.0918 | -0.161 | 0.545 | -0.332 | 0.542 | -0.72 | 0.388 | 0.0428
23 | C[N+](C)(C)CCCCNC(=O)[C@@H]1C[C@@H]2C(=O)N3CCC[C@H]3C(=O)N2[C@@H]1c1cccc(OCCO)c1 | -0.486 | 2.6 (inactive) | -0.199 | -0.153 | 0.678 | 0.538 | 0.248 | 1.04 | 1.04 | 0.909
24 | C=CCc1cccc([C@H]2N[C@H](C(=O)O)CC[C@@H]2C)c1 | -0.595 | -0.149 (inactive) | -0.122 | -0.157 | 0.0666 | -0.31 | -0.27 | 0.538 | 0.843 | 0.0607
25 | C=CCC(OC(C)=O)[C@@H]1[C@@H](N(Cc2ccc(-c3ccccc3)cc2)C(=O)c2ccc(C)cc2)c2cc(OCCCO)ccc2N1C(=O)c1ccc(-c2ccccc2)cc1 (stereo not given in full) | 0.101 | 0.451 (inactive) | -0.0933 | -0.0664 | -0.102 | 0.23 | 0.232 | -0.0015 | -0.0151 | -0.925
26 | Cc1ccc(S[C@]2(C(=O)NC(C)C)CC(=O)N(C3Cc4ccccc4C3)[C@@H]2c2ccc(CO)cc2)cc1 | 0.451 | 0.52 (inactive) | -0.409 | -0.205 | 0.81 | 1.86 | 0.123 | -0.0334 | -1.2 | 1.16
27 | COCCOC(=O)N1C(=O)[C@@]2(c3cc(C#CCNC(N)=O)ccc31)[C@H](C(=O)N1CCCCCCC1)[C@H]1C(=O)O[C@H](c3ccccc3)[C@H](c3ccccc3)N1[C@@H]2c1ccccc1OCCO | 0.328 | 1.01 (inactive) | 0.555 | 0.0231 | 0.171 | 0.963 | 0.417 | 1.14 | 0.573 | 1.08
